Holding throughout (assay): NCI-60 one-dose screen, 48 h (100 = growth as untreated, 0 = no growth, -100 = all killed)
Common to all, as to settings: 10 µM unless noted

Test [1] has as its system T-47D breast.
For test [2], the system named is BT-549 breast.
Test [3] concerns MDA-MB-435 melanoma.
The test system of test [4] is SW-620 colon.
The subject of test [5] is MCF7 breast.
In test [6] the test system is HCT-116 colon.
Test [7] deals with HCC-2998 colon.
Test [8] deals with KM12 colon.

Here are results for 29 molecules from PubChem BioAssay (NCI).

The panel holds about 83,000 compounds, 20% with a hit somewhere; the sample as a whole holds those more often.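 96-well plates, one dose, 48 hours. Percent growth reported; active if below 10.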 Values without a mark were called inactive. Active and inactive are the calls of the source.

Take `NS(=O)(=O)c1ccc(NC(=O)/C(=C\c2ccc(Cl)cc2Cl)NC(=O)c2ccccc2)cc1`: the growth in test [1] is 87.5%; in test [2] it was 89.1%; in test [3], 97.7%; in test [4], 104%; in test [5], 90.1%; in test [6], 97.3%. Further, the growth is 103% in test [7] and 102% in test [8].

As for `CN1CCN(CCOc2ccc(-c3cnc4c(-c5cccc(F)c5F)cnn4c3)cc2)CC1`, the growth in test [1] was 85.4%; in test [2], 50.4%; in test [3], -66.1% (active); in test [4], -68.9% (active); in test [5], -23.8% (active); in test [6] it was -65% (active). Besides, the growth in test [7] is 101%; in test [8], -68.9% (active).

With `CCOC(=O)c1c(C)nc2c(c1N)CC(=O)N2Cc1ccc(OC)cc1`, the growth in test [1] was 32.2%; in test [2], 18.5%; in test [3] it was 88.3%; in test [4] it was 77.6%; in test [5], 37.5%; in test [6], 12.6%. For the same molecule, the growth in test [7] is 51.1%; in test [8], 58%.

Consider `CCN1C(=O)N(CC)C2C1NN=c1s/c(=C\c3ccc[nH]3)c(=O)n12` (configuration not stated), for which the growth in test [1] is 31%; in test [2], 51.2%; in test [3], -57% (active); in test [4], 16.9%; in test [5] it was 17.6%; in test [6] it was 17%. The growth was 33.1% in test [7] and 8.23% (active) in test [8].

For `[2H]C([2H])([2H])Oc1ccc(F)cc1/C=C/C(=O)/C=C(O)/C=C/c1cc(F)ccc1OC([2H])([2H])[2H]`, the growth is 73.5% in test [1]; 93.3% in test [2]; 84.5% in test [3]; 102% in test [4]; 70% in test [5]; 83.9% in test [6]. For the same molecule, the growth in test [7] was 105%; in test [8], 98.4%.

Regarding `O=[N+]([O-])c1ccc(-c2cn3nc(-c4c[nH]c5ccccc45)sc3n2)cc1`, the growth was 64.8% in test [1]; 99.5% in test [2]; 107% in test [3]; 99.9% in test [4]; 79.5% in test [5]; 90.8% in test [6]. For the same molecule, the growth in test [7] is 86.1%; in test [8], 83.2%.

Turning to `O=S1(=O)C=C(c2ccccc2)C(c2ccccc2)=C1`, the growth is -63.4% (active) in test [1]; 79.6% in test [2]; 25.4% in test [3]; -82.9% (active) in test [4]; 6.2% (active) in test [5]; -74.8% (active) in test [6]. In addition, the growth is 15.5% in test [7] and 16.5% in test [8].

`COc1ccc(/C=C2\CN(C(=O)C(Cl)Cl)C/C(=C\c3ccc(OC)cc3)C2=O)cc1`: the growth in test [1] is 2.86% (active); in test [2], -19.3% (active); in test [3], -37.4% (active); in test [4] it was -41.5% (active); in test [5], -28.5% (active); in test [6], -70.2% (active). Besides, the growth was -77% (active) in test [7] and -70.3% (active) in test [8].

As to `NC(=O)c1c(NC(=O)c2cccs2)sc2c1CCC(=O)C2`, the growth in test [1] is 8.16% (active); in test [2] it was 8.21% (active); in test [3], 43.7%; in test [4], 15.1%; in test [5], 45.1%; in test [6], 4.11% (active). The growth in test [7] is 72.9%; in test [8], 20.3%.

Consider `O=C1Nc2c(C(=O)O)cccc2/C1=N/c1n[nH]c(=S)s1`, for which the growth in test [1] was 68.4%; in test [2] it was 116%; in test [3], 88.4%; in test [4] it was 88.1%; in test [5], 80.8%; in test [6], 96.2%. In addition, the growth is 103% in test [7] and 75.4% in test [8].

In the case of `O=C(NNC(=O)c1ccc(NC(=O)c2ccccn2)cc1)Nc1ccc2ccccc2c1`, the growth is 106% in test [1]; 107% in test [2]; 110% in test [3]; 116% in test [4]; 96% in test [5]; 102% in test [6]. Besides, the growth was 121% in test [7] and 102% in test [8].

Regarding `O=C(O)c1ccc(-c2ccc(/C=N/Nc3nc(Nc4ccccc4)nc(N4CCCCC4)n3)o2)cc1`, the growth was 63.7% in test [1]; -4.12% (active) in test [2]; 83.2% in test [3]; 86.6% in test [4]; 80.1% in test [5]; 57.8% in test [6]. Moreover, the figures for the growth in test [7] and in test [8] were 74.7% and 61.7%, respectively.

Regarding `Cc1ccc(C(=O)c2ccc(CC(=O)NN3C(=O)c4ccccc4C3=O)n2C)cc1`, the growth is 98.3% in test [1]; 110% in test [2]; 99.6% in test [3]; 99.3% in test [4]; 91.4% in test [5]; 107% in test [6]. Moreover, the growth was 104% in test [7] and 102% in test [8].

Consider `CC1=CC(c2ccco2)=C2C(N)=NNC2N1` (configuration not stated), for which the growth was 85.1% in test [1]; 100% in test [2]; 101% in test [3]; 102% in test [4]; 91% in test [5]; 100% in test [6]. Besides, the growth in test [7] is 99.2%; in test [8], 105%.

On to `CCOC(=O)c1c(C)nc2c(c1N)/C(=C/c1ccc(OC)cc1)C(=O)N2Cc1ccccc1`, for which the growth in test [1] was 40.7%; in test [2] it was 63.6%; in test [3], 63.4%; in test [4] it was 55.6%; in test [5], 22.8%; in test [6], 36.8%. The results for the growth in test [7] and in test [8] were 62.8% and 33.6%, respectively.

Take `COc1cc2nc3sc(C(=O)Nc4ccc(C(=O)OC(C)C)cc4)c(C(=O)Nc4ccc(Cl)cc4C)n3c(=O)c2cc1OC`: the growth in test [1] was 46.5%; in test [2] it was 96.7%; in test [3], 76.5%; in test [4], 38.7%; in test [5], 52.2%; in test [6], 76.3%. Also, the results for the growth in test [7] and in test [8] were 20.5% and 52.3%, respectively.

For the molecule `Cc1c2ccncc2c(C)c2c1c1cc(CO)ccc1n2C`, the growth is -17.1% (active) in test [1]; 10.7% in test [2]; 6.7% (active) in test [3]; 1.67% (active) in test [4]; 4.26% (active) in test [5]; -22.5% (active) in test [6]. Moreover, the growth in test [7] was 15.5%; in test [8] it was 9.22% (active).

Regarding `CN1CCN(C(=O)C(C)(C)c2ccc(C(=O)Nc3cn4cc(-c5ccncc5)ccc4n3)cc2)CC1`, the growth in test [1] is 3.75% (active); in test [2], 7.86% (active); in test [3], 14.2%; in test [4] it was 11.1%; in test [5], -0.0814% (active); in test [6], 5.31% (active). The results for the growth in test [7] and in test [8] were 13.9% and 7.82% (active), respectively.

Take `CCSc1oc(C)nc1[P+](c1ccccc1)(c1ccccc1)c1ccccc1`: the growth in test [1] is 14.6%; in test [2], 12.4%; in test [3] it was 25.3%; in test [4], 32.9%; in test [5] it was 13.7%; in test [6] it was 14.4%. Also, the growth was 29.5% in test [7] and 8.25% (active) in test [8].

Turning to `COc1ccc(/C=C/c2c(C(=O)/C=C/c3ccccc3)c(C)nc3ccccc23)cc1`, the growth was 12.9% in test [1]; 31.4% in test [2]; -33% (active) in test [3]; 2% (active) in test [4]; 12.8% in test [5]; -70.1% (active) in test [6]. Further, the growth in test [7] is 12.3%; in test [8] it was 3.01% (active).

In the case of `COc1cccc(CCNc2ncnc3c2ncn3Cc2nnc3c4ccccc4c(Cl)nn23)c1`, the growth is 48.5% in test [1]; 47.8% in test [2]; 57.5% in test [3]; 57.4% in test [4]; 63% in test [5]; 39.6% in test [6]. The growth in test [7] was 91.9%; in test [8] it was 80%.

Consider `CC1C=CC(OC(=O)C(C)(O)CCC(O)(C(=O)OC2CC(O)C(C(C)C)CC2(C)O)C(C)C)(C(C)C)CC1` (configuration not stated), for which the growth was -47.1% [4.63 µM] (active) in test [1]; -81% [4.63 µM] (active) in test [2]; -92% [4.63 µM] (active) in test [3]; -67.8% [4.63 µM] (active) in test [4]; -67.6% [4.63 µM] (active) in test [5]; -40% [4.63 µM] (active) in test [6]. The results for the growth in test [7] and in test [8] were -72.8% [4.63 µM] (active) and -77.4% [4.63 µM] (active), respectively.

Turning to `COc1cccc(/C=C/C(=O)c2cc3c(N)c(C(=O)Nc4cccc5ccccc45)sc3nc2C)c1`, the growth in test [1] is 32.3%; in test [2], 19.3%; in test [3] it was -50.7% (active); in test [4], -1.14% (active); in test [5] it was 13.4%; in test [6], 12.2%. Further, the growth in test [7] was -23.8% (active); in test [8], 11%.

For the molecule `CSC(SC)=C(C#N)c1nc2ccccc2s1`, the growth is 33.2% in test [1]; 13.1% in test [2]; 76.5% in test [3]; 81.5% in test [4]; 47.3% in test [5]; 14.2% in test [6]. Also, the figures for the growth in test [7] and in test [8] were 82.2% and 58.3%, respectively.

As to `N#Cc1c(Nc2ccc(N3CCOCC3)cc2)nc(SCC(=O)c2ccc(Br)cc2)nc1-c1ccccc1`, the growth in test [1] was 102%; in test [2], 115%; in test [3] it was 109%; in test [4], 109%; in test [5], 94.8%; in test [6] it was 87.9%. Also, the growth in test [7] was 100%; in test [8], 103%.

In the case of `O=C(NC(Cc1nnc2n(Cc3ccccc3)c(=O)c3c4c(sc3n12)CCCC4)c1ccccc1)c1ccccc1` (configuration not stated), the growth was 102% in test [1]; 100% in test [2]; 105% in test [3]; 101% in test [4]; 97.9% in test [5]; 81.4% in test [6]. Further, the growth in test [7] and in test [8] was 108% in each case.

`CCN1CCN(CC(=O)Nc2ccc(-c3cn4c(n3)sc3cc(Oc5ccnc(C(=O)NC)c5)ccc34)cc2)CC1`: the growth is 32.8% in test [1]; 57.2% in test [2]; 10.1% in test [3]; 8.44% (active) in test [4]; 80.2% in test [5]; 1.48% (active) in test [6]. The values for the growth in test [7] and in test [8] were 117% and 75.6%, respectively.

Turning to `CC1(C)C(N)=Nc2cc(OCCCN3Cc4ccccc4C3)c(OCC3CC3)cc21`, the growth in test [1] was 45.8%; in test [2], 76.5%; in test [3], 66.6%; in test [4] it was 87.8%; in test [5] it was 50.4%; in test [6], 49.2%. Besides, the growth in test [7] is 11.9%; in test [8] it was 84.2%.

As for `CCc1ccc(CCC(=O)Nc2ncc(Cc3cc(Cl)ccc3Cl)s2)o1`, the growth was 44% in test [1]; 36.4% in test [2]; -42.6% (active) in test [3]; 24.1% in test [4]; 14% in test [5]; 17.5% in test [6]. Further, the growth in test [7] was 19.7%; in test [8] it was 20.3%.
